Inhibition data for 11 compounds are collected here from ChEMBL document CHEMBL1157539, “Thousands of chemical starting points for antimalarial lead identification” (Nature, 2010).

Format in all cases: functional
The test system of assay [1] is Plasmodium falciparum. The assay can be described thus: GSK_TCMDC: Inhibition of Plasmodium falciparum 3D7 in whole red blood cells, using parasite LDH activity as an index of growth. Test compounds present at 2uM.
Assay [2] deals with Plasmodium falciparum. The assay can be described thus: GSK_TCMDC: Inhibition of Plasmodium falciparum Dd2 in whole red blood cells, using parasite LDH activity as an index of growth. Test compounds present at 2uM.
For another assay, the system named is HepG2. Kind of assay: GSK_TCMDC: Percent inhibition of human HepG2 cell line. Test compounds present at 10uM.

Broadly, the Inhibition is the share of the control response that was lost under treatment. Low values mean a response near the control, high ones a response far below the control.

Take `Cc1ccc2c(=NN=CC=Cc3ccccc3)cc(C)[nH]c2c1`: the figures for the Inhibition in the assay on Plasmodium falciparum [1], in the assay with Plasmodium falciparum [2] and in the assay with HepG2 were 92%, 13% and 3%, respectively.

As for `Cc1nc(-c2nc(NCc3ccc4c(c3)OCO4)ncc2-c2ccsc2)sc1C`, the results for the Inhibition in the assay on Plasmodium falciparum [1], with Plasmodium falciparum [2] and in the assay on HepG2 were 97%, 77% and 7%, respectively.

For the compound `CC1CN(c2ccc(NC(=O)c3ccsc3)cc2C(=O)N2CCN(Cc3ccc(C(C)(C)C)cc3)CC2)CC(C)O1` (stereo not drawn), the figures for the Inhibition in the assay on Plasmodium falciparum [1], with Plasmodium falciparum [2] and with HepG2 were 90%, 80% and 12%, respectively.

As to `CCCCCCN1CCC(NCc2cccc(C(F)(F)F)c2)CC1.O=C(O)C(F)(F)F`, the Inhibition is recorded as 100% with Plasmodium falciparum [1], 82% in the assay with Plasmodium falciparum [2] and 18% in the assay with HepG2.

Consider `CC1CN(Cc2ccccc2)CCN1c1ccc(NC(=O)c2cccs2)cc1.O=C(O)C(F)(F)F` (stereo not drawn), for which the Inhibition in the assay on Plasmodium falciparum [1] worked out at 96%; with Plasmodium falciparum [2], 96%; in the assay on HepG2, 0%.

For the compound `C/C=C/COc1ccc(-c2c(C)[nH]c(C)c(Cl)c2=O)cc1`, the Inhibition with Plasmodium falciparum [1] is 97%; in the assay with Plasmodium falciparum [2] it was 97%; in the assay with HepG2, 0%.

Take `COc1ccc(CN2CCCC(Nc3ccc(F)c(F)c3)C2)c(O)c1` (stereo not drawn): the Inhibition is recorded as 95% with Plasmodium falciparum [1], 83% in the assay with Plasmodium falciparum [2] and 14% in the assay on HepG2.

For `Cc1cccc2nc(-c3ccc(-c4cccc(CN5CCN(c6ccncc6)CC5)c4)s3)[nH]c12.O=C(O)C(F)(F)F`, the figures for the Inhibition with Plasmodium falciparum [1], in the assay on Plasmodium falciparum [2] and in the assay on HepG2 were 100%, 99% and 48%, respectively.

Consider `CC(=O)c1ccc(S(=O)(=O)N2CCC(C(=O)Nc3ccccc3N3CCCC3)CC2)cc1`, for which the Inhibition with Plasmodium falciparum [1] amounted to 95%; with Plasmodium falciparum [2] it was 99%; with HepG2, 0%.

On to `O=C(NCCCN(Cc1ccc(F)cc1)c1ccccn1)C(c1cc2ccccc2o1)N1CCN(C(c2ccccc2)c2ccccc2)CC1` (stereo not drawn), for which the Inhibition in the assay on Plasmodium falciparum [1] stood at 97%; in the assay with Plasmodium falciparum [2] it was 53%; in the assay on HepG2 it was 14%.

Take `O=C(Nc1ccc(-c2ccc(CN3CCNCC3)cc2)cc1)c1cccc(Cl)c1.O=C(O)C(F)(F)F`: the Inhibition with Plasmodium falciparum [1] is recorded as 91%; in the assay on Plasmodium falciparum [2], 16%; in the assay with HepG2, 58%.
